Data as given in ChEMBL document CHEMBL3988442, “University of Dundee, Small-Polar-MMV Screening Library” (2021).
For some of these results: Measured potencies and affinities stand elsewhere.

Legend:
Design in all cases: scale not given: direction of the effect not stated beside the values
[1] = molecular target: Protein translocase subunit SecA (Escherichia coli (strain K12)) (UniProt P10408); assay: Assay to Identify E. coli SecA ATPase Inhibitors; type: functional; settings: 30 µM
[2] = molecular target: T1, Ubiquitin-activating enzyme e1, putative (Leishmania donovani (strain BPK282A1)) (UniProt E9BSI1); assay: Leishmania donovani Ubiquitin Activating Enzyme (LdE1); type: functional; settings: 30 µM
T1 sequence (whole entry): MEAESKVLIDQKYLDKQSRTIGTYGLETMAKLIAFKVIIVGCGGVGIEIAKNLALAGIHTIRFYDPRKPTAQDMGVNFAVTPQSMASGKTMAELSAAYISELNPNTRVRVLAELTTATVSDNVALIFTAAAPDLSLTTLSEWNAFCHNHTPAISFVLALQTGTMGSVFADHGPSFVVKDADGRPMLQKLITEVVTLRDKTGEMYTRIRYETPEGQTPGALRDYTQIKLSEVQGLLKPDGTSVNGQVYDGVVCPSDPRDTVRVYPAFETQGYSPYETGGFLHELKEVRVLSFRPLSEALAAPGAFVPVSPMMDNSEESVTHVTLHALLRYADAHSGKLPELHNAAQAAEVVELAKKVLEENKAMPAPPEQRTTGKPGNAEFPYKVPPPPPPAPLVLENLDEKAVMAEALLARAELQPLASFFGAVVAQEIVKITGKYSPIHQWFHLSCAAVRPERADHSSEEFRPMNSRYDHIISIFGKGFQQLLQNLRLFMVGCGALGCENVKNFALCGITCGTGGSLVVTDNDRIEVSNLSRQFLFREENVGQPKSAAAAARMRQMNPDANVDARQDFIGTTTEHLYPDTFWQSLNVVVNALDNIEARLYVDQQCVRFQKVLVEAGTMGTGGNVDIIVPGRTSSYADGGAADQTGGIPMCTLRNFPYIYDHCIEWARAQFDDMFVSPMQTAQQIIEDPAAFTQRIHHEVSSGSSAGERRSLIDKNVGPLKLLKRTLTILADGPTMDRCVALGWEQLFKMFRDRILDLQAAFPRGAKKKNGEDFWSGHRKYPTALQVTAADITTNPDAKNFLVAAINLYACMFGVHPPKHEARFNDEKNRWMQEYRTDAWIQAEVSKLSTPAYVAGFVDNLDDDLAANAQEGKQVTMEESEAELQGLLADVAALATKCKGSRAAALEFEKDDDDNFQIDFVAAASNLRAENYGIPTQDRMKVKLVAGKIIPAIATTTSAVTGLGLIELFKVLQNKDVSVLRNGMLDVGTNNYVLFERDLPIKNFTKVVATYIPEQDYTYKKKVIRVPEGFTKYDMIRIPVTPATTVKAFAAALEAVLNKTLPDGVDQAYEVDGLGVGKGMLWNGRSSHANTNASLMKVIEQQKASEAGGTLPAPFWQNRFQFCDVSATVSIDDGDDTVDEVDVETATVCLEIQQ

[3] = molecular target: AMP-activated protein kinase, AMPK (Homo sapiens) (UniProt P54646+O43741+P54619+Q9UGJ0+Q9Y478+Q13131+Q9UGI9); assay: AMP-dependent Kinase enzyme assay. An in vitro enzyme assay that detects ADP turnover that is directly proportional to AMPK activity. This uses naive AMPK that is activated during the assay with MK-8722; type: functional; settings: 30 µM
[4] = molecular target: Sialic acid-binding Ig-like lectin 9 (Homo sapiens) (UniProt Q9Y336); assay: Hs-Siglec9 ALPHAscreen SOP 20170721; settings: 10 µM
Trypanosoma cruzi = assay: Trypanosoma cruzi phosphomannomutase and mannose-1-phosphate guanylyltransferase assay; type: functional; settings: 10 µM
[5] = molecular target: T2, Arginase-2, mitochondrial (Homo sapiens) (UniProt P78540); assay: in vitro enzyme assay to detect the production of urea directly proportional to the activity of Arginase II; type: functional; settings: 33.3 µM; also: in the data most compounds retested in dose-response had high values
T2 sequence (whole entry): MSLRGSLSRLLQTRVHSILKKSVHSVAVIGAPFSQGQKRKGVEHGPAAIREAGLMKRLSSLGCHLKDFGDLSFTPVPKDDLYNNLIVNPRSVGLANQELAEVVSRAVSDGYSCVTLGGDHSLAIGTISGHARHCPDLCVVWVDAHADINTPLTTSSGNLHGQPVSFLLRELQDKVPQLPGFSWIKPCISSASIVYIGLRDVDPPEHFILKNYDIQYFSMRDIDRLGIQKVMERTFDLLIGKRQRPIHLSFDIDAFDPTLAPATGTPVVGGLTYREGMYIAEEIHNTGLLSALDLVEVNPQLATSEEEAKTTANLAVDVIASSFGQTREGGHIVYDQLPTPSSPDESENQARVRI

[6] = molecular target: T3, Proteasome subunit beta (Trypanosoma cruzi) (UniProt O96673); assay: Trypanosoma cruzi proteasome chymotrypsin-like activity (TcProtChymo) assay.; also: in the data most compounds retested in dose-response had high values; type: functional; settings: 9.37 µM
T3 sequence (whole entry): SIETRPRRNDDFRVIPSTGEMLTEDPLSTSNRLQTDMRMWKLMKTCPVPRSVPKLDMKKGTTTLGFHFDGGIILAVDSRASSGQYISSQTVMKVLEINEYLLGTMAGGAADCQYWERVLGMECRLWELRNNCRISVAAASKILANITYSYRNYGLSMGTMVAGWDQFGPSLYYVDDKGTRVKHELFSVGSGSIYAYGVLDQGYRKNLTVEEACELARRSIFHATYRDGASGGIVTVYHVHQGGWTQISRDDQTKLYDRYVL

Homo sapiens = organism: Homo sapiens; assay: To identify inhibition of the IFN signalling (Jak-Stat) pathway via expression of an eGFP reporter gene under the control of an IFN-stimulated response element (ISRE) containing MxA promoter.; type: functional; settings: 30 µM
[7] = molecular target: T4, Tyrosyl-tRNA synthetase, putative (Trypanosoma cruzi (strain CL Brener)) (UniProt Q4DSP6); assay: Trypanosoma cruzi tyrosyl tRNA synthetase (TcYRS) _High Tyrosine SOP; type: functional; settings: 30 µM; also: in the data most compounds retested in dose-response had high values
T4 sequence (whole entry): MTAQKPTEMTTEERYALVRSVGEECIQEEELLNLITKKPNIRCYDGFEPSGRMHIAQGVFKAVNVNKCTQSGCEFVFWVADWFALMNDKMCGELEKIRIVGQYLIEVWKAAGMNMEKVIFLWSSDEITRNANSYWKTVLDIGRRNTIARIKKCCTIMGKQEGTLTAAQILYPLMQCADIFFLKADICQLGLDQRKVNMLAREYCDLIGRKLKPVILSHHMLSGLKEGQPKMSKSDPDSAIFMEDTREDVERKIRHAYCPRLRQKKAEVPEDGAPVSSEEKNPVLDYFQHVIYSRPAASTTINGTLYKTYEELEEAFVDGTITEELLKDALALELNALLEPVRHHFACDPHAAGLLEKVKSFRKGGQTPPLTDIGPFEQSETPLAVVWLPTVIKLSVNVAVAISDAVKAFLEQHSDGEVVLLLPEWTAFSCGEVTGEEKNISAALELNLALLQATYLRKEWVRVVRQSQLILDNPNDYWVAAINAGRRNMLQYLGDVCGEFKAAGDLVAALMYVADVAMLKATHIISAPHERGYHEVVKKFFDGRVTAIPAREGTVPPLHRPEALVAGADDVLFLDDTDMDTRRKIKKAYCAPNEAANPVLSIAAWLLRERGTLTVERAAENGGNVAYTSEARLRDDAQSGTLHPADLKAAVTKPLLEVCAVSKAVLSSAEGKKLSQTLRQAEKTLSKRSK

[8] = molecular target: T4, Tyrosyl-tRNA synthetase, putative (Trypanosoma cruzi (strain CL Brener)); assay: Trypanosoma cruzi tyrosyl tRNA synthetase (TcYRS) SOP; type: functional; settings: 30 µM
[9] = molecular target: Chromo domain-containing protein 1 (Saccharomyces cerevisiae (strain ATCC 204508 / S288c) (Baker's yeast)) (UniProt P32657); assay: ScCHD-1 Enzyme Inhibition Assay; type: functional; settings: 30 µM; also: in the data most compounds retested in dose-response had high values
Chain of Chromo domain-containing protein 1 (Saccharomyces cerevisiae (strain ATCC 204508 / S288c) (Baker's yeast)) (P32657 whole entry, the tested form may be a part): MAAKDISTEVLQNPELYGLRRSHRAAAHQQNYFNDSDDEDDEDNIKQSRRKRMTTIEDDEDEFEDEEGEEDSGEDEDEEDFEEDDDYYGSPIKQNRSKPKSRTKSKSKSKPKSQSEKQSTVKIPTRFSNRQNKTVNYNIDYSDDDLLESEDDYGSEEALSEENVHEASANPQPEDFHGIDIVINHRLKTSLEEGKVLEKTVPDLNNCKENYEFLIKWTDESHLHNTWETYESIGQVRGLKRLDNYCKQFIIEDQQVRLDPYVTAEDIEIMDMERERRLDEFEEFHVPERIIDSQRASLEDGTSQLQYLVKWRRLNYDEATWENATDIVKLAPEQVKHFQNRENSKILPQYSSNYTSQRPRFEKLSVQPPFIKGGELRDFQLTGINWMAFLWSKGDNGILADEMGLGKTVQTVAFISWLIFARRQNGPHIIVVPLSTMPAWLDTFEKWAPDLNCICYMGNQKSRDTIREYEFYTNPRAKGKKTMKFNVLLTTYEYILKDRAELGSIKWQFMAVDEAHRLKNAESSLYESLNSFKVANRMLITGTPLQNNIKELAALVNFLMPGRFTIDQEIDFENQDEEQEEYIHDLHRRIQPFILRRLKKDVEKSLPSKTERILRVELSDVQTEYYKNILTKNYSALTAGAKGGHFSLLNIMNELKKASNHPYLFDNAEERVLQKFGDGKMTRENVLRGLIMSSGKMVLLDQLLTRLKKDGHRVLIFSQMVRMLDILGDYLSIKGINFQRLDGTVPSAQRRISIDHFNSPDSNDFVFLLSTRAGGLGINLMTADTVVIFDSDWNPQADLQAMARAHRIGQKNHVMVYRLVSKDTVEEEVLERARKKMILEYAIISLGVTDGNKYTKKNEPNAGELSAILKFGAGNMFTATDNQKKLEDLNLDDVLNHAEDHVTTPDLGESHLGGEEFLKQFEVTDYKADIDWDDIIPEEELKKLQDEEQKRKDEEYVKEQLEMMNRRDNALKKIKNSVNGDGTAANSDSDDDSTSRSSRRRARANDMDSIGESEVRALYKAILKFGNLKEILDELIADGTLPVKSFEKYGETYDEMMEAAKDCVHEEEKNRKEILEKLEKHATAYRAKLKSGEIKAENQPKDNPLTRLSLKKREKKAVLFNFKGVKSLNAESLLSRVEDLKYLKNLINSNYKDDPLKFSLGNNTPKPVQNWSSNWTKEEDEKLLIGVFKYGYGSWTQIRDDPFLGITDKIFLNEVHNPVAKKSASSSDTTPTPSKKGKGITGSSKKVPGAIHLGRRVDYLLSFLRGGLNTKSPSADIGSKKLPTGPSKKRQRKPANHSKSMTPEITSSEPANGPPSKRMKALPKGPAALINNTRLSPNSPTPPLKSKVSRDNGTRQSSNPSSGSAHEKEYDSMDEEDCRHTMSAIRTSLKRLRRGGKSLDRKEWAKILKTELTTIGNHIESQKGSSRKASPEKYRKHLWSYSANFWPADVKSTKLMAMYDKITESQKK

Chain of Protein translocase subunit SecA (Escherichia coli (strain K12)) (P10408 whole entry): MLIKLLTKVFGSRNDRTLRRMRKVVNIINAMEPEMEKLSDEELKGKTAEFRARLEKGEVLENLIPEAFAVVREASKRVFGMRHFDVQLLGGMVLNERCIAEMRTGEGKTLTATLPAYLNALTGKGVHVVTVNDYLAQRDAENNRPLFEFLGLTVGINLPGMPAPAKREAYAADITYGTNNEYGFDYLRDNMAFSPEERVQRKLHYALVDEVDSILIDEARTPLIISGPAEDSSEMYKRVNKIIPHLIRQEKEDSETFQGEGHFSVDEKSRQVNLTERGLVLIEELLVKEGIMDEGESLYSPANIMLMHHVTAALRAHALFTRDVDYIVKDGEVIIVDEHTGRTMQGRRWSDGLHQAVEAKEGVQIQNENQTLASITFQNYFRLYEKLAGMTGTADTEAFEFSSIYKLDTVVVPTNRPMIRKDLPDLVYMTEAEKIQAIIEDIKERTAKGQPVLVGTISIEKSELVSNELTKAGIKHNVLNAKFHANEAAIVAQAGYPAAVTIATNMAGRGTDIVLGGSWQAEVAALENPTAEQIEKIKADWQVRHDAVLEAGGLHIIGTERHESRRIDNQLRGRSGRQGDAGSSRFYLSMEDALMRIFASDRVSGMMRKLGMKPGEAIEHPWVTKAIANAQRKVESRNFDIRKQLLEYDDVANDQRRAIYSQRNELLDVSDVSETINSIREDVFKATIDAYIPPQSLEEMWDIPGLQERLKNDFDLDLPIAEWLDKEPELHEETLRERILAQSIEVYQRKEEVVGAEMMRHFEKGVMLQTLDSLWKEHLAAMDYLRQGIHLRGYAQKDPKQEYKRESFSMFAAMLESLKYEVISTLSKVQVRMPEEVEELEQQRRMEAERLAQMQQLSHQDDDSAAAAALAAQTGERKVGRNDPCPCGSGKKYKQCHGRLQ
Chain of Sialic acid-binding Ig-like lectin 9 (Homo sapiens) (Q9Y336 whole entry): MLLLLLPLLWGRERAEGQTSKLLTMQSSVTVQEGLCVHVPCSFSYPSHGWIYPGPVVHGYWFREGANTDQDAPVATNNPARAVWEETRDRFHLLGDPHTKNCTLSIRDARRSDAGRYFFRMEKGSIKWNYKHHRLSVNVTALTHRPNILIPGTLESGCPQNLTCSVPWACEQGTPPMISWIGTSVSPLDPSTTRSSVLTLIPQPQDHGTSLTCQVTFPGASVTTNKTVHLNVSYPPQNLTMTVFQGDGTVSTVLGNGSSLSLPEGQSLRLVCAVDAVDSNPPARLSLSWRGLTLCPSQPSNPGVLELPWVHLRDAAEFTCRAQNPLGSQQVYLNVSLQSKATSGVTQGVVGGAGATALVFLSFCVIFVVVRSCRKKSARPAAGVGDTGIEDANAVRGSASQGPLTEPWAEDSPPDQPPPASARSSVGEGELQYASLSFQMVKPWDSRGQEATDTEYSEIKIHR

Row | Structure (SMILES) | Percent Effect [1] | Percent Effect [2] | Percent Effect [3] | Percent Effect [4] | Percent Effect (Trypanosoma cruzi) | Percent Effect [5] | Percent Effect [6] | Percent Effect (Homo sapiens) | Percent Effect [7] | Percent Effect [8] | Percent Effect [9]
1 | NC(=O)C1CCN(C(=O)c2ccn(-c3ccc(F)cc3)n2)C1 (stereo unspecified) | -2.82% | 5.41% | 0.129% | -2.22% | -6.96% | 4.25% | 5.39% | 6.15% | 4.95% | 11% | 1.99%
2 | COCC(=O)N1CC[C@H]2C[C@@H](c3nnc(C4CC4)o3)O[C@@H]2C1 | -5.18% | 18.7% | -7.93% | 0.755% | 1.74% | -57.2% | 19.5% | -2.44% | 4.17% | 17.5% | -6.39%
3 | CC(C)c1nc(CCNC(=O)NCc2ccnc(N(C)C)c2)cs1 | -3.48% | 6.33% | 8.79% | 4.61% | -0.103% | 5.81% | 9.43% | 12.5% | 1.04% | 5.06% | -13%
4 | O=C(Cc1ccc2c(c1)OCCO2)N1CCCC(n2cccn2)C1 (stereo unspecified) | 2.92% | 2.6% | 13.7% | -3.29% | 1.08% | 2.74% | 3.15% | 22.6% | -7.62% | -2.35% | -15%
5 | Cc1nccn1CCCC(=O)N1CCC(Nc2cccnn2)CC1 | -3.42% | 5.41% | -7.19% | 11.7% | 4.43% | -1.6% | 3.06% | 1.39% | 2.46% | 16.1% | -8.26%
6 | Cc1nccn1-c1cc(CNC(=O)CCNC(=O)C2CCCC2)ccn1 | -5.76% | 21.1% | -10% | 9.11% | 6.63% | -4.68% | 5.84% | 5.17% | 8.37% | 23.5% | -6.78%
7 | Cc1nc(CN2CCOC(Cn3cncn3)C2)nc2ccccc12 (stereo unspecified) | -1.64% | -2.6% | 3.13% | 0.385% | 3.04% | -1.05% | 9.62% | -20.1% | 5.71% | 0% | -15.8%
8 | COc1cccc(CN2CCCCCC2c2cccc(C)c2)c1O (stereo unspecified) | -3.46% | -2.6% | 18.9% | -5.45% | -3.25% | -3.23% | 24% | 21.6% | -5.29% | -3.85% | -9.17%
9 | O=C1NC(c2ccccc2)=N[C@@]12CC[C@@H]1CN(Cc3ccccc3)C[C@@H]12 | -1.1% | 10.7% | -2.75% | 0.12% | 2.12% | -43.5% | 7.18% | 3.72% | 10.4% | 27.5% | -8.07%
10 | CC(C)c1n[nH]c(C2CN(C(=O)CCn3ccccc3=O)CCO2)n1 (stereo unspecified) | -3.88% | 1.27% | 3.8% | -2.89% | -3.18% | -2.37% | 2.92% | -3.42% | 3.12% | 7.59% | -5.25%
11 | Cc1cccc(N2CCN(CCNC(=O)C(C)n3cncn3)CC2)c1 (stereo unspecified) | -4.94% | 28.9% | -8.42% | -3.17% | 3.83% | -3.96% | 15% | 9.51% | 7.39% | 23.5% | -10.7%
